Experimental data as given in PubChem BioAssay AID504332 (National Center for Advancing Translational Sciences (NCATS), 2011).
About 31,000 (8.9%) of roughly 350,000 compounds were called active. About 15% were inconclusive and are not listed. The list comes from a sample in which actives are over-represented; it also holds similar structures and randomly drawn compounds. Entries that show only a call come without a potency. Unmarked numbers belong to inactive results. Calls come from the whole dose curve; as a rule, active = well fitted inhibition curve with a large enough effect; inconclusive = small, poorly fitted or top-dose-only effect; inactive = no such curve, though single readings can be large or run the other way.

Biological target: Histone-lysine N-methyltransferase EHMT2 (Homo sapiens) (UniProt Q96KQ7)
Assay: qHTS Assay for Inhibitors of Histone Lysine Methyltransferase G9a; note: nearly all actives have a fitted effect of over 75% in size
Conditions: G9a H3K9 monomethylation, AlphaScreen, 2 h; series mostly up to 59 µM
Summary of the method: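 Enzyme 20 nM + cpd, 15 min RT; add b-H3K9 pep 500 nM / SAM 20 uM; 2 h RT; anti-H3K9me1 Ab 0.5 ug/mL + SA donor / anti-rabbit acceptor beads 20 ug/mL each, 10 min; AlphaScreen read.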
Potency is the fitted concentration of half-maximal effect.

Sequence of Histone-lysine N-methyltransferase EHMT2 (Homo sapiens) (Q96KQ7 913-1193 limits assumed): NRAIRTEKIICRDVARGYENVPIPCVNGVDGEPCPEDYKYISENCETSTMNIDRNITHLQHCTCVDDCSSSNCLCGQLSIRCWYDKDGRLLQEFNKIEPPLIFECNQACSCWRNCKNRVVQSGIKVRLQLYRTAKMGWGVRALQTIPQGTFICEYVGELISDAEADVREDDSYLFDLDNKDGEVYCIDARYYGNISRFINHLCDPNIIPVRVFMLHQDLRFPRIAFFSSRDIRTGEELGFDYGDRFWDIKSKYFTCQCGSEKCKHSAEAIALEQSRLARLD

SMILES | activity, negative = inhibition | Potency
O=C(CSc1nnc(Nc2ccccc2F)s1)NC1CCCC1 |  | 8.91 µM (active)
CCc1nn(CCCC(=O)NCc2ccc(C)cc2)c(=O)c2cc3occc3n12 |  | inactive
CC(OC(=O)c1ccc(S(=O)(=O)N2CCOCC2)cc1)c1ccccc1 (stereo unspecified) |  | inactive
CC1CCN(S(=O)(=O)c2ccc3c(ccn3CC(=O)O)c2)CC1 | 1.09% [at 102 µM] | 
N#CC1(NC(=O)COC(=O)CCN=C2NS(=O)(=O)c3ccccc32)CCCCC1 |  | 79.4 µM (active)
CCC(=O)N1CCc2cc(CNC(=O)Nc3ccccc3Cl)ccc21 |  | inactive
CC(C)(C)N(Cc1ccccc1)C(=O)COC(=O)CCc1c[nH]c2ccccc12 |  | 14.1 µM (active)
Cc1cccc(CCNC(=O)c2ccc3c(c2)nc2n3CCC(C)C2)c1 (stereo unspecified) |  | inactive
Cc1cc(NC(=O)CSc2nc(C(C)C)nc3sc4c(c23)CCC(C)C4)no1 (stereo unspecified) |  | 1 µM (active)
Clc1cccc(-n2ncc3c(NCCc4ccccc4)ncnc32)c1 |  | inactive
COc1ccccc1C(=O)NCCC(=O)N(C)Cc1cccnc1 |  | inactive
CCOc1ccc(C(=O)COC(=O)c2ccc(-n3cnnn3)cc2)cc1 |  | inactive
CC(Oc1ccc(Br)cc1)C(=O)NCC(c1ccco1)N1CCCCC1 (stereo unspecified) |  | inactive
O=C(c1cc(-c2ccc(F)cc2)on1)N1CCN(c2ccc(F)cc2)CC1 |  | inactive
CCOc1ccc(-c2cc3c(=O)n(CC(=O)NCc4ccc(OC)cc4)ccn3n2)cc1 | 0.34% [at 12.7 µM] | 
CC1=C(c2ccc(Cl)cc2)S(=O)(=O)N=C1N1CCN(c2cc(C)ccc2C)CC1 |  | inactive
O=C(O)Cc1sc(-c2ccccc2)nc1-c1cccs1 | -42.8% [at 102 µM] | 
CC(=O)Nc1cccc(C(=O)OCC(=O)c2ccc3c(c2)OCO3)c1 |  | inactive
COc1cccc(N(C(=O)c2snc(C(N)=O)c2N)C(C(=O)NCC2CCCO2)c2c[nH]c3ccccc23)c1 (stereo unspecified) |  | inactive
CCC(=O)Nc1ccc(C)cc1-c1nc2ccccc2n(Cc2ccccc2)c1=O |  | inactive
CCCCN(CCCNC(=O)c1cc(Nc2ccccc2OC)nc2ccccc12)c1ccccc1 |  | inactive
O=C(COc1ccccc1[N+](=O)[O-])N/N=C/c1ccc[nH]1 |  | inactive
COC1=C(N2CCOCC2)C(=O)c2ccccc2C1=O |  | 3.55 µM (active)
C=CCSc1ccc(S(=O)(=O)N2CCN(C)CC2)cn1 |  | inactive

SMILES | activity, negative = inhibition | Potency
Cc1cccc(N2CCN(C(=O)CCn3c(=O)c4cccn4c4cccnc43)CC2C)c1 (stereo unspecified) |  | inactive
COc1ccc(C)cc1NC(=O)CNCc1cccs1 | 4.36% [at 102 µM] | 
CCOC(=O)C1CCN(Cc2nnc(-c3cccc(Br)c3)o2)CC1 |  | inactive
COc1ccc2c(-c3ccccc3)cc(SCC(=O)N(C)C3CCS(=O)(=O)C3)nc2c1 (stereo unspecified) |  | inactive
CCS(=O)(=O)N1Cc2ccccc2CC1C(=O)Nc1ccc(OC)cc1OC (stereo unspecified) | 17.4% [at 102 µM] | 
Cc1cnc(C(=O)N2CCCC(C(=O)c3ccc(C(F)(F)F)cc3)C2)cn1 (stereo unspecified) |  | 22.4 µM (active)
COc1ccc(C=C(C#N)C#N)c(CSc2ccccn2)c1 |  | inactive
COc1ccc(Cl)cc1NC(=O)COc1ccc2c(c1)OCO2 | 6.56% [at 12.7 µM] | 
CCOC(=O)C1(Cc2ccccc2C)CCCN(C(=O)c2ccc(COC)o2)C1 (stereo unspecified) | -36.1% [at 102 µM] | 
Cc1ccc(S(=O)(=O)N2CCCCC2)cc1NC(=O)c1cccnc1 |  | inactive
COc1ccc(NC(=O)C2CCN(S(=O)(=O)c3ccc4[nH]c(=O)oc4c3)CC2)c(OC)c1 |  | inactive
C=CCn1c(SCC(=O)NCC2CCCO2)nc2sc(C)c(C)c2c1=O (stereo unspecified) |  | inactive
COC(=O)C1=C(C(=O)OC)[C@@H]2N(C)c3ccccc3[C@@]23C[C@@H](C(=O)OC)N(C(C)=O)C3=N1 |  | inactive
Cc1cccc(Nc2cc(C)nc(-n3nc(C)cc3C)n2)c1 |  | inactive
COc1ccc(S(=O)(=O)c2c(Nc3cccc(Cl)c3)sc(C(=O)c3ccccc3)c2N)cc1 |  | inactive
O=C(Nc1cccc2cccnc12)c1cccc(N2C(=O)CCC2=O)c1 |  | inactive
CCc1nn(CCCC(=O)NCc2ccccc2OC)c(=O)c2cc3occc3n12 |  | inactive
CCCCn1c(N)c(N(CCOC)C(=O)c2cccc(S(=O)(=O)N3CCCCC3)c2)c(=O)[nH]c1=O |  | 50.1 µM (active)
O=C(c1ccncc1)c1ccc([N+](=O)[O-])cc1 |  | inactive
CC1CCC2CCCCC2N1C(=O)c1cc([N+](=O)[O-])cc([N+](=O)[O-])c1 (stereo unspecified) |  | 44.7 µM (active)
CC(/C=C/c1ccco1)=N/NC(=O)C1COc2ccccc2O1 (stereo unspecified) |  | 56.2 µM (active)
CCSc1nnc(NC(=O)c2cc(=O)c3cc(C)c(C)cc3o2)s1 |  | inactive
C1=C(N2CCOCC2)/C(=C/c2nc3ccccc3[nH]2)CC1 |  | 20 µM (active)
COc1ccc(-c2noc(CSc3nc4ccc(C)cc4[nH]3)n2)cc1 |  | inactive

SMILES | activity, negative = inhibition | Potency
O=C(COc1ccccc1)Nc1ccc(C(=O)N2CCCC2)cc1 |  | inactive
CCOC(=O)c1cnc2c(C)cc(Cl)cc2c1NCCc1ccc(OC)c(OC)c1 |  | inactive
O=C(CN1C(=O)c2cccc3cccc1c23)Nc1ccccc1 |  | inactive
CCN(CC)S(=O)(=O)c1ccc(N2CCOCC2)c(NC(=O)C2CSC3(C)CCC(=O)N23)c1 (stereo unspecified) | 7.95% [at 102 µM] | 
O=C(NCCN1CCOCC1)c1ccc(/C=C2\Sc3ccccc3N(Cc3ccc(F)cc3)C2=O)cc1 |  | 28.2 µM (active)
CCOc1ccc(N(CC(=O)NCC2CCCO2)S(=O)(=O)c2ccc(C)cc2)cc1 (stereo unspecified) |  | 50.1 µM (active)
Cc1ccc(NC(=O)Cn2c(=O)n(-c3ccccc3)c(=O)c3c4c(sc32)CCCC4)cc1 |  | inactive
COc1ccc(/C=N/Nc2cc(N3CCOCC3)nc(C)n2)c(OC)c1 | -10.8% [at 102 µM] | 
COc1cc(NC(=S)NCc2ccco2)c(OC)cc1Cl |  | 50.1 µM (active)
Cc1ccc(C)c(NC(=S)NCC(c2cccnc2)N2CCOCC2)c1 (stereo unspecified) |  | inactive
CCc1ccc(-c2cc3c(=O)n(CC(=O)NCCCN4CCN(Cc5ccccc5)CC4)nc(C)n3n2)cc1 |  | inactive
O=C(Cc1cccs1)NCc1cccc(C(F)(F)F)c1 |  | inactive
COC(=O)N/N=C/c1cn(CCCOc2ccc(C)cc2)c2ccccc12 |  | inactive
CCCCNC(=O)c1cn(CC)c2cc(N3CCN(C(=O)c4ccco4)CC3)c(F)cc2c1=O |  | inactive
Nc1ncc(CN2CCCC(C(=O)Nc3ccc(-c4ccco4)cc3)C2)cn1 (stereo unspecified) |  | 50.1 µM (active)
CN(C)C(=O)COC(=O)c1cccc(S(=O)(=O)N2CC3(C)CC2CC(C)(C)C3)c1 (stereo unspecified) |  | inactive
Cc1cc(C)c(NC(=O)CCc2c(C)nc3c(c(C)nn3C(C)(C)C)c2C)c(C)c1 |  | inactive
O=C(CC(n1cncn1)C(Cl)(Cl)Cl)c1ccc([N+](=O)[O-])cc1 (stereo unspecified) |  | 10 µM (active)
Cc1ccc(CNC(=O)CSc2c(C)cnc3c2c(=O)n(C)c(=O)n3C)cc1 |  | inactive
CCC1CCCCN1C(=O)Cn1c(=O)n(CCCCCC(=O)NCc2ccccc2)c(=O)c2sccc21 (stereo unspecified) |  | inactive
COCCCNC(=S)NC(=O)c1ccc([N+](=O)[O-])cc1 |  | inactive
O=S(=O)(NC1CCCCC1N1CCN(c2ccccc2F)CC1)c1ccccc1 (stereo unspecified) |  | inactive
CSc1ncccc1C(=O)Nc1ccc(C)cn1 |  | inactive
Cc1cccc(N2CCN(C(=O)CCSCc3ccccc3F)CC2)c1C |  | inactive

SMILES | activity, negative = inhibition | Potency
COc1ccc(OC)c(-n2nnc3c(sc4nc(C)c(Br)c(C)c43)c2=O)c1 |  | inactive
Cc1cccc(Cn2c(CN3CCC(C(=O)NCc4ccccc4Cl)CC3)cc3ccccc32)c1 |  | inactive
CCOC(=O)c1cnc2ccc(F)cc2c1Nc1ccc2c(c1)OCCO2 |  | inactive
COc1ccc(OC)c(CCNC(=O)CCCn2c(=O)c3cccn3c3cccnc32)c1 |  | inactive
Cc1ccccc1CSc1nnc(-c2cccnc2)n1N | 3.07% [at 12.7 µM] | 
COCCCNC(=O)C1CC(=O)N(CCc2ccc(F)cc2)C1 (stereo unspecified) |  | inactive
COc1ccc(/C=C2\SC(=S)N(CCC(=O)Nc3cccc(C(=O)O)c3)C2=O)cc1OC |  | inactive
CCOc1ccccc1NC(=O)CSc1ncc(S(=O)(=O)c2ccc(C(C)(C)C)cc2)c(=O)[nH]1 |  | inactive
COC(=O)c1ccc(COc2cc([N+](=O)[O-])cc3cccnc23)cc1 |  | inactive
CCN(CC)S(=O)(=O)c1ccc2c(c1)N(CC(=O)NCC(C)c1ccccc1)C(=O)CO2 (stereo unspecified) |  | inactive
COc1ccc(N2CCN(Cc3nnc(-c4ccccc4)o3)CC2)cc1 |  | 35.5 µM (active)
CC1CCN(CC(O)COc2ccc(C(=O)c3ccccc3)cc2)CC1 (stereo unspecified) | 3.75% [at 0.501 µM] | 
CC1CCCC(NC(=O)COC(=O)[C@@H]2CC(O)CN2S(=O)(=O)c2ccc3c(c2)OCCO3)C1C (stereo partly specified) |  | inactive
Cc1cccc(N2CCN(C(=O)c3cc4c(=O)oc5ccccc5c4s3)CC2C)c1 (stereo unspecified) |  | inactive
CCCCn1c(N)c(N(CCOC)C(=O)CSCC(=O)Nc2cccc(C)c2)c(=O)[nH]c1=O |  | inactive
COc1ccccc1S(=O)(=O)NCc1ccc(C(=O)N(C)Cc2ccc(F)cc2)cc1 | 6.01% [at 2.33 µM] | 
C=CCO/N=C/C1=C(O)C(C(=O)OC)C(C)(C)CC1=O (stereo unspecified) |  | 15.8 µM (active)
Cc1nn(-c2ccccn2)c2c1C(c1ccncc1)C1=C(CC(C)(C)CC1=O)N2 (stereo unspecified) |  | inactive
C=CCNC(=S)NNC(=O)c1ccc(Br)o1 |  | inactive
CCc1cccc(C)c1Nc1c(-c2ccc(N(C)C)cc2)nc2ncccn12 |  | 8.91 µM (active)
Cc1cccc(Cn2cnc3c(N)c(C)c(C)cc32)c1 |  | 44.7 µM (active)
Cc1nc2nc(SCC(=O)Nc3cccc(F)c3)[nH]c2cc1Br |  | inactive
O=C(Cn1nc([N+](=O)[O-])nc1Br)NC1CCCCC1 |  | inactive
O=S(=O)(NCCc1ccccn1)c1cc(Cl)cc(Cl)c1O | 22.1% [at 2.33 µM] | 
